Measurements: PubChem BioAssay
Values joined by “and” are separate entries in the source; they are usually repeats but may differ in a detail not shown here. Equal entries are not always repeated. Inconclusive results are not listed. Active and inactive are the calls of the source. Unless noted, how the calls were made is not given here.

What was measured:
[1] = circadian clock period modulators, cell-based, LOPAC library, luminescence reporter (AID 2774); conditions: circadian reporter cells, at 7 µM, actives lie on both sides;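 further: values are relative to mean of DMSO wells on each plate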
[2] = tested on: Hepatitis C virus NS3 helicase; experiment: HCV NS3 helicase inhibitors, primary screen, biochemical, fluorescence polarization, LOPAC1280 library (AID 687035; in the data active means inhibition above about 37%); conditions: Purified HCV NS3 helicase, Cy5-dT15 ssDNA binding fluorescence polarization; stronger effect = higher value; concentration not given here
[3] = Cy5 fluorescence quenching or enhancement artefacts, artefact control for HCV NS3 helicase inhibitor project, biochemical, LOPAC1280 (AID 687037); conditions: Cy5-DNA-NS3h complex fluorescence interference counterscreen
[4] = tested on: Aerobactin synthetase IucA (Klebsiella pneumoniae, hypervirulent); experiment: IucA enzyme inhibition, biochemical, LOPAC library, absorbance readout (AID 1346212); conditions: IucA enzyme assay, absorbance (OD) readout; stronger effect = lower value;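 tested at 8 µM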;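 further: 100% = no compound wells and 0% = no enzyme wells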
[5] = sensitizers of A549 cells to miR-34 induction, primary screen, imaging, A549 dox-inducible miR-34, nuclei and caspase counts (AID 1347080;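 active means compounds whose cell count with miR-34 switched on is under 0.7 times the count with it off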); conditions: A549 miR-34 inducible, Hoechst nuclei count, 48 h
[6] = viability rescue of complex I mutant cybrids, primary screen, cell-based, galactose medium, ATP luminescence (AID 1645843;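 active means z-score of at least 1.8 in each of two replicates, scored against plate mean and spread of sample wells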;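 further: positive z means more ATP and so rescue of galactose-driven cybrid death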); conditions: complex I mutant cybrid cells, 72 h, stronger effect = higher value
[7] = growth inhibition of DIPG glioma cells, dose response, cell-based, SU-DIPG-XVII, MIPE5.0, CellTiter-Glo, qHTS (AID 1347060; cut-off not given, nearly all actives have AC50 up to about 26 µM;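 on AC50: cells exposed to compound for 48 hours before viability readout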); conditions: SU-DIPG-XVII viability, CellTiter-Glo ATP luminescence
[8] = growth inhibition of DIPG glioma cells, dose response, cell-based, SU-DIPG-XIII, MIPE4.0, CellTiter-Glo, qHTS (AID 1347061; cut-off not given, nearly all actives have AC50 up to about 37 µM;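 further: cells exposed to compound for 48 hours before readout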); conditions: SU-DIPG-XIII viability, CellTiter-Glo ATP luminescence
[9] = growth inhibition of DIPG glioma cells, dose response, cell-based, JHH-DIPG-1, MIPE4.0, CellTiter-Glo, qHTS (AID 1347062; cut-off not given, nearly all actives have AC50 up to about 27 µM;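 on AC50: cells exposed to compound for two days before readout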); conditions: JHH-DIPG-1 viability, CellTiter-Glo ATP luminescence
[10] = growth inhibition of DIPG glioma cells, dose response, cell-based, SU-DIPG-IV, MIPE4.0, CellTiter-Glo, qHTS (AID 1347063; cut-off not given, nearly all actives have AC50 up to about 30 µM;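 further: compound exposure lasted 48 hours before the viability readout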); conditions: SU-DIPG-IV viability, CellTiter-Glo ATP luminescence
[11] = viability loss in pontine glioma line – cell-based, SU-DIPG-XXV, MIPE5.0, CellTiter-Glo, qHTS, dose response (AID 1347065; cut-off not given, nearly all actives have AC50 up to about 26 µM;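 further: cells exposed to compound for 48 hours before ATP readout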); conditions: CellTiter-Glo ATP luminescence
[12] = SU-DIPG-VI glioma cell viability, MIPE4.0 library, CellTiter-Glo luminescence, qHTS (AID 1347066; cut-off not given, nearly all actives have AC50 up to about 30 µM;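 further: cells exposed to compound for 48 hours before readout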); conditions: CellTiter-Glo ATP luminescence
[13] = JHH-DIPG-1 glioma cell viability, MIPE5.0 library, CellTiter-Glo luminescence, qHTS (AID 1347067; cut-off not given, nearly all actives have AC50 up to about 26 µM;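 further: cells exposed to compound for 48 hours before readout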); conditions: JHH-DIPG-1 glioma viability, CellTiter-Glo ATP luminescence
[14] = SU-DIPG-XXV glioma cell viability, MIPE5.0 library, qHTS (AID 1347068; cut-off not given, nearly all actives have IC50 up to about 30 µM)
[15] = kinase inhibitors against Plasmodium liver-stage infection, cell-based, known kinase inhibitor set, luminescence, hepatoma host viability (AID 624392); conditions: Plasmodium liver stage in hepatoma cells, luciferase luminescence, concentration not given here; liver cell % of control: measured here: host liver cell viability; parasite % of control: stronger effect = lower value;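 further: infected cells incubated roughly two days before readout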
[16] = growth inhibition of DIPG glioma cells, dose response, cell-based, SU-DIPG-XIII, MIPE5.0, CellTiter-Glo, qHTS (AID 1347064; cut-off not given, nearly all actives have AC50 up to about 23 µM); conditions: SU-DIPG-XIII viability, CellTiter-Glo ATP luminescence
[17] = modifiers of HSF1 nuclear foci, imaging, Selleck Cancer Library (AID 1347162; in the data active means plate-normalised HSF1 focus index below about 0.46); conditions: human cells, at 10 µM; SSMD: measured here: HSF1 foci SSMD mean; cell count: measured here: cell number; plate-normalised HSF1 focus index: stronger effect = lower value
[18] = survival rescue of mitochondrial mutant cells in low glucose, primary screen, MELAS cybrids, Rieske KO mouse fibroblasts, CellTiter-Glo (AID 1508586;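 active means mean z-score across replicates of 1.96 or higher in either the MELAS or the Rieske mutant cell line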;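 further: z relative to plate mean and SD of compound and empty wells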)

With `CC(=O)OCC1=C(C(=O)[O-])N2C(=O)[C@@H](NC(=O)CCC[C@@H](N)C(=O)[O-])[C@H]2SC1.[Zn+2]` the period change [1] was -0.01 h (inactive), the inhibition [2] was 0% (inactive) and the fluorescence ratio (interference) [3] was 0.9 (inactive). For the same compound, the remaining activity [4] was 102% (inactive), the fold change ([5]; stronger effect = lower value) was 1.04 (inactive) and the fold change ([5]; measured here: relative caspase fold change +Dox/-Dox) was 1.44. The cell count ([5]; measured here: total cells with miR-34 induction, stronger effect = lower value) was 10400, the cell count ([5]; measured here: total cells without miR-34 induction) was 10000 and the z-score [6] was -0.275 (inactive).
With `O=[N+]([O-])c1ccc(O[C@@H]2O[C@H](CO)[C@@H](O)[C@H](O)[C@H]2F)c([N+](=O)[O-])c1` the period change [1] was -0.07 h (inactive) and the remaining activity [4] was 96.8% (inactive).
With `CCCN(CCC)[C@@H]1CCc2c(F)ccc(O)c2C1` the period change [1] was -0.015 h (inactive) and the remaining activity [4] was 110% (inactive).
For `NCC#Cc1ccccc1`, the period change [1] was 0.045 h (inactive) and the remaining activity [4] was 96.6% (inactive).
For `O=C(O)C(=O)c1cn(Cc2ccccc2)c2ccc(-c3ccc(OC(F)(F)F)cc3)cc12`, the outcome [7] was “inactive”, the outcome [8] was “inactive” and the outcome [9] was “inactive”. For the same compound, the outcome [10] was “inactive”, the outcome [11] was “inactive” and the outcome [12] was “inactive”. For the same compound, the outcome [13] was “inactive” and the outcome [14] was “inactive”.
For `Cc1ccccc1-n1c(Cn2cnc3c(N)ncnc32)nc2cccc(C)c2c1=O`, the liver cell % of control [15] was 91.8% and 81.8% and 99.4%, the parasite % of control [15] was 49.6% (inactive) and 56.6% (inactive) and 61.4% (inactive) and the outcome [7] was “inactive”. For the same compound, the AC50 [8] was 4180 nM (active), the AC50 [9] was 1320 nM (active) and the AC50 [10] was 105 nM (active). The outcome [16] was “inactive”, the outcome [11] was “inactive” and the AC50 [12] was 743 nM (active). For the same compound, the outcome [13] was “inactive”, the outcome [14] was “inactive” and the SSMD [17] was 2.3. The cell count [17] was 6650 and the plate-normalised HSF1 focus index [17] was 1.12 (inactive).
With `COC12C(COC(N)=O)C3=C(C(=O)C(C)=C(N)C3=O)N1CC1C2N1C` (centres undefined) the AC50 [7] was 1480 nM (active).
In the case of `C[C@]12COC(=O)C[C@@H]1CC[C@@H]1[C@@H]2CC[C@@]2(C)[C@H]1CC[C@]2(C)O`, the outcome [7] is reported as “inactive”, the outcome [8] is reported as “inactive” and the outcome [9] is reported as “inactive”. The outcome [10] was “inactive”, the outcome [16] was “inactive” and the outcome [12] was “inactive”. For the same compound, the outcome [13] was “inactive”, the outcome [14] was “inactive” and the z-score ([18]; MELAS cybrid survival, CellTiter-Glo 48 h, stronger effect = higher value) was 0.293 (inactive). It also gave a z-score ([18]; Rieske KO mouse fibroblast survival, CellTiter-Glo 72 h) of 0.228.
In the case of `C[C@@H]1O[C@H](C[N+](C)(C)C)CS1`, the period change [1] is reported as -0.11 h (inactive), the inhibition [2] is reported as -1% (inactive) and the fluorescence ratio (interference) [3] is reported as 1 (inactive). For the same compound, the remaining activity [4] was 81.1% (inactive).
With `C/C(=C\c1csc(C)n1)[C@@H]1C[C@@H]2O[C@]2(C)CCC[C@H](C)[C@H](O)[C@@H](C)C(=O)C(C)(C)[C@@H](O)CC(=O)O1` the AC50 [7] was 2.63 nM (active), the outcome [8] was “inactive” and the outcome [9] was “inactive”. For the same compound, the outcome [10] was “inactive”, the outcome [16] was “inactive” and the AC50 [11] was 1.66 nM (active). The outcome [12] was “inactive”.
